uPA generation = qHTS for Inhibitors of Cell Surface uPA Generation; AID 540303, 2011; cell surface uPA generation assay, qHTS; Potency, µM (top dose mostly 38.3 µM), hits mostly inhibitors; actives 0.31% (n = 330,000); active = well fitted inhibition curve with a large enough effect; inconclusive = small, poorly fitted or top-dose-only effect; inactive = no such curve, though single readings can be large or run the other way; tested in mouse RAW 264.7 cells; also: nearly all actives have a fitted effect of over 55% in size
miR-21 act = qHTS Assay for Modulators of miRNAs and/orActivators of miR-21. 340,000 tested, under 10 active. Potency, µM (series often up to 38.3 µM), usual class: activators. AID 2288, 2010. HeLa miR-21 FLuc reporter, luciferase, 48 h;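 also: miR-21 action dims this reporter so a rising signal means less miR-21 action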
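Using DMEM plus 10% FBS, HeLa miR-21-FLuc cells are incubated with test compounds (final up to about 40uM) for 48 hours; firefly luciferase signal is then imaged following reagent-mediated lysis.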
TDP1 cell CPT = qHTS for Inhibitors of human tyrosyl-DNA phosphodiesterase 1 (TDP1): qHTS in cells in presence of CPT; actives 12% (n = 420,000); Potency, µM (highest dose often 46.2 µM), hits mostly inhibitors; chicken DT40 Tdp1-/-;hTDP1 cells + 20 nM CPT, ATP luminescence, 48 h; also: nearly all actives have a fitted effect of over 55% in size
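Chicken DT40 Tdp1-/- cells stably complemented with human TDP1 were seeded at 400 cells/well in medium containing 20 nM camptothecin, exposed to pin-transferred compounds, and grown at 37 °C for at least 48 hr. Viability was read as ATP luminescence.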
TDP1 cell noCPT = qHTS for Inhibitors of human tyrosyl-DNA phosphodiesterase 1 (TDP1): qHTS in cells in absence of CPT; DT40 Tdp1-/- hTDP1 cells, no CPT, ATP luminescence, 48 h; Potency, µM (doses to about 46.2 µM), usual class: inhibitors; actives 15% (n = 420,000); also: nearly all actives have a fitted effect of over 55% in size
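Growth kinetics read by CellTiter-Glo luminescence after ≥48 hr at 37 °C. Cells: DT40 Tdp1-/- stably carrying human TDP1, 400 per well, compound exposure in the absence of CPT (DMSO vehicle).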
TDP1 block = qHTS Assay for Inhibitors of Tyrosyl-DNA Phosphodiesterase (TDP1). Tyrosyl-DNA phosphodiesterase 1 (Homo sapiens), Q9NUW8. recombinant TDP1, AlphaScreen DNA substrate cleavage. Potency, µM (doses to about 130 µM), most hits filed as inhibitors. actives 0.28% (n = 350,000). AID 485290, 2010; also: nearly all actives have a fitted effect of over 40% in size
Target sequence (Q9NUW8 whole entry, looked up): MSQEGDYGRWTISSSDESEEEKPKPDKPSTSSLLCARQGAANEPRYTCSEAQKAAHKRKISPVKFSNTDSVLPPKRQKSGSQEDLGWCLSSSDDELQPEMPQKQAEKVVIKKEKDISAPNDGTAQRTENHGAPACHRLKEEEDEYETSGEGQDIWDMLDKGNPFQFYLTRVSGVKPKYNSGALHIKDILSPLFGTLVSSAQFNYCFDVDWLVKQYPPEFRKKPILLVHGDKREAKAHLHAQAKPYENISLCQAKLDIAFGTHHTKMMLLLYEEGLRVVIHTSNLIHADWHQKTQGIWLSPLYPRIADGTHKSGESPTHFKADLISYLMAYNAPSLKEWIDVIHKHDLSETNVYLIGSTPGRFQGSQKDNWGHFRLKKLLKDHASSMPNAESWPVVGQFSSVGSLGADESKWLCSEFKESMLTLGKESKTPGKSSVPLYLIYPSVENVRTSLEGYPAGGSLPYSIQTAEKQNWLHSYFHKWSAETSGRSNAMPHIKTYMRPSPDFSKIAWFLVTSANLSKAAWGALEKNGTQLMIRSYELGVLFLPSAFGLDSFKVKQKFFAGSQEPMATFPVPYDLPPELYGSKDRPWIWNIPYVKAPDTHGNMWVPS
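E. coli-derived human Tdp1, 1 nM final. Cpd preinc 15 min RT; substrate 15 nM final, 5 min RT; AS bead mix 10 ug/ml final, 10 min RT. Signal loss = tyrosine-FITC cleavage. No-enzyme wells = max signal.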
Of the large screens only hits and unclear results are named; the others gave an inactive call. Rows were chosen to be rich in hits. Some 16% of all compounds tested hit in one or more screens of this group. Unless noted, calls follow the shape of the dose curve; as a rule, active = well fitted curve in the direction sought with a large enough effect; inconclusive = small, poorly fitted or top-dose-only effect, or another doubt; inactive = no such curve, though single readings can be large; an effect the other way counts as inactive or inconclusive.

COc1ccc(C)cc1N(C)C(=O)Cc1c(C(=O)O)n(C)c2ccccc12	TDP1 cell noCPT 5.2µM (no result: TDP1 block)
Clc1ccccc1/C=N/NC1=Nc2cccc3cccc1c23	TDP1 cell CPT inconclusive, TDP1 cell noCPT inconclusive
CCOc1cc(C(=O)N2CCC(CC3CC(c4ccccc4)=NO3)(C(=O)NCc3ccc(OC)cc3)CC2)cc(OCC)c1OCC (stereo unspecified)	TDP1 cell CPT inconclusive, TDP1 cell noCPT 16µM (no result: miR-21 act, TDP1 block)
COc1ccccc1N1CCN(S(=O)(=O)c2c(C)sc3ncn(CC(=O)N(C)c4ccc(C(C)C)cc4)c(=O)c23)CC1	TDP1 cell CPT 13µM, TDP1 cell noCPT inconclusive (no result: uPA generation)
Cc1ccccc1N1CCN(C(=O)C2CCCCC2)CC1	TDP1 cell noCPT inconclusive
Cc1[nH]n(-c2ccc([N+](=O)[O-])cc2)c(=O)c1C=NCCN1CCN(C(=O)c2ccc(F)cc2)CC1	none (no result: uPA generation)
O=C(O)CSc1cc(NS(=O)(=O)c2ccc(Br)cc2)c2ccccc2c1O	uPA generation inconclusive, TDP1 cell CPT 2.9µM, TDP1 cell noCPT 5.2µM (no result: TDP1 block)
C[C@H](CO)N1C[C@H](C)[C@@H](CN(C)Cc2ccccc2)OCc2cnnn2CCCC1=O	none (no result: uPA generation, miR-21 act, TDP1 block)
COCCn1c(=NC(=O)CSCC(=O)Nc2cc(C)on2)sc2cc(C(=O)OC)ccc21	TDP1 cell CPT inconclusive
CC(=O)Oc1cc2c(cc1Cl)C(c1cccs1)CC1(CC(C)(C)NC(=S)N1)O2 (stereo unspecified)	TDP1 cell CPT 8.2µM, TDP1 cell noCPT 16.4µM
COc1ccc(OC(C)C(=O)NCc2nc(-c3ccc(Cl)cc3)no2)cc1 (stereo unspecified)	miR-21 act inconclusive, TDP1 cell CPT inconclusive, TDP1 cell noCPT inconclusive (no result: uPA generation)
COC(=O)C1=C(C)N(CC2CC2)C(=O)N[C@H]1c1ccc(Br)cc1	TDP1 cell CPT 23µM, TDP1 cell noCPT inconclusive
Cc1nc(-n2[nH]c3c(c2=O)CCCC3)[nH]c(=O)c1Cc1ccccc1	TDP1 cell CPT 2.9µM, TDP1 cell noCPT 3.3µM
NS(=O)(=O)c1ccc(NC2(C(=O)O)CCCC2)cc1	TDP1 cell noCPT inconclusive
Cc1csc(N/N=C/c2ccccn2)n1	TDP1 cell CPT 0.58µM, TDP1 cell noCPT 0.46µM
COc1cccc(CNC(=O)CSc2nc(=O)[nH]c3c2CCCC3)c1	none (no result: uPA generation)
COc1ccccc1CN1[C@@H](CC(=O)O)c2cc(F)ccc2S1(=O)=O	none (no result: miR-21 act, TDP1 block)
CC1(C)COC(/C=C/c2cccc([N+](=O)[O-])c2)=N1	miR-21 act inconclusive, TDP1 cell CPT inconclusive, TDP1 cell noCPT 11.6µM
COc1cc(/C=N/NC(=O)C2(O)c3ccccc3-c3ccccc32)ccc1O	none
CCN(CC)S(=O)(=O)c1cccc(S(=O)(=O)c2cccc(S(=O)(=O)N(CC)CC)c2)c1	TDP1 cell CPT 21µM, TDP1 cell noCPT 18µM (no result: uPA generation)
CC1Sc2ccc(C(=O)O)cc2NC1=O (stereo unspecified)	none
COc1nccnc1NS(=O)(=O)c1ccc(N=Cc2c(C)[nH]n(-c3ccc(C)c(C)c3)c2=O)cc1	uPA generation inconclusive, TDP1 cell CPT 8.2µM, TDP1 cell noCPT 9.2µM
O=S(=O)(c1ccc(Cl)nc1)N1CCc2ccccc21	none
Cc1ccccc1-c1ncc(CN2CCN(C3CCCC3)C(CCO)C2)cn1 (stereo unspecified)	none
CC(=O)Oc1ccc(/C=N/NC(=S)Nc2ccccc2)cc1	none
COc1ccc(CN(Cc2ccccc2)C(=O)c2ccc(OC)cc2O)cc1	none (no result: uPA generation, miR-21 act, TDP1 cell CPT, TDP1 cell noCPT)
Cc1ccc2c(c1)[C@H]1[C@H](CO2)[C@H](c2ccccc2)[C@]2(C)C(=O)N(C)CC(=O)N12	none (no result: miR-21 act, TDP1 block)
Clc1ccc(C2Nc3cccc4cccc(c34)N2)c(Cl)c1	TDP1 cell CPT inconclusive, TDP1 cell noCPT inconclusive (no result: miR-21 act, TDP1 block)
C#CCN1C(=O)C(O)(CC(=O)c2ccc3c(c2)OCCO3)c2ccccc21 (stereo unspecified)	TDP1 cell CPT inconclusive, TDP1 cell noCPT 23µM
CCCCOc1ccc(C2C(C(=O)c3ccc(C)o3)=C(O)C(=O)N2Cc2ccco2)cc1 (stereo unspecified)	none (no result: uPA generation, TDP1 cell CPT, TDP1 cell noCPT)
COC(=O)c1cc(C)nc2c1c(C)nn2-c1ccccc1	none (no result: miR-21 act, TDP1 block)
Cc1nn(-c2ccccc2)c2sc(C(=O)Nc3ccc(Br)cc3)cc12	TDP1 cell CPT inconclusive, TDP1 cell noCPT 16.4µM (no result: uPA generation, TDP1 block)
COc1ccc(C2Nc3ccccc3-n3c(-c4ccccc4)c4c(=O)n(C)c(=O)n(C)c4c32)cc1 (stereo unspecified)	TDP1 cell CPT 16µM, TDP1 cell noCPT inconclusive (no result: uPA generation)
Cc1cnc(C(=O)N2CCCC(C(=O)c3ccc(C(C)(C)C)cc3)C2)cn1 (stereo unspecified)	TDP1 cell CPT inconclusive, TDP1 cell noCPT 23µM (no result: TDP1 block)
O=[N+]([O-])c1ccc(/C=N/n2c(-c3ccccc3)n[nH]c2=S)cc1	none (no result: TDP1 block)
Cc1ccc(NC2=C(Cl)C(=O)N(C3CCCCC3)C2=O)cc1	none
Cc1cc(C)c2nc(SCC(=O)N3CC(=O)Nc4ccccc43)c(C#N)cc2c1	TDP1 cell CPT 1.3µM, TDP1 cell noCPT 1.3µM
O=S(=O)(c1cc(F)ccc1F)N1CCN(c2ncnc3ccccc23)CC1	uPA generation inconclusive, TDP1 cell CPT 2.3µM, TDP1 cell noCPT 2.1µM (no result: miR-21 act)
COC(=O)c1cnn2c(C)c(Cc3cccc(F)c3)c(C)nc12	TDP1 cell CPT inconclusive, TDP1 cell noCPT inconclusive
COc1ccc(C(NC(C)=O)c2cc(Cl)c3cccnc3c2O)cc1OC (stereo unspecified)	TDP1 cell CPT 7.3µM, TDP1 cell noCPT 4.6µM
CCOc1cc(/C=N/NC(=O)c2ccc(N(C)S(=O)(=O)c3ccccc3)cc2)ccc1OC	TDP1 cell CPT inconclusive, TDP1 cell noCPT 21µM
COc1ccc(CN(C)C(=O)CCN(c2ccccc2)S(=O)(=O)c2ccc(C)cc2)c(OC)c1	TDP1 cell CPT 21µM, TDP1 cell noCPT 23µM (no result: miR-21 act)
Cc1ccc(-c2cc(C(=O)N(C)Cc3cnn(C)c3C)c3cc(Br)ccc3n2)cc1	TDP1 cell CPT 7.3µM, TDP1 cell noCPT 10µM
COc1cccc(C(=O)Nc2cccc(C(=O)OCc3cc(=O)n4nc(C5CC5)sc4n3)c2)c1	TDP1 cell CPT inconclusive, TDP1 cell noCPT 3.7µM (no result: uPA generation)
CCOc1cc(/C=N/NC(=O)CN2CCOCC2)ccc1OCc1ccccc1	TDP1 cell noCPT inconclusive
CCOc1ccccc1NC(=O)C(=O)NCC(c1cccnc1)N1CCN(c2ccccc2)CC1 (stereo unspecified)	TDP1 cell CPT inconclusive, TDP1 cell noCPT inconclusive (no result: uPA generation)
COCCN(C(=O)CSc1ncccn1)c1c(N)n(Cc2ccccc2)c(=O)[nH]c1=O	none (no result: miR-21 act)
CCCCn1nc(C(=O)NC2=NCCS2)c2ccccc2c1=O	none
CCCCOc1ccccc1C1CC(=O)Nc2ccc3ccccc3c21 (stereo unspecified)	TDP1 cell CPT 12µM, TDP1 cell noCPT 6.5µM (no result: uPA generation)
C/C(=N\NC(=S)Nc1cccc(C)c1)c1ccccc1	TDP1 cell CPT 2.8µM, TDP1 cell noCPT 1.1µM
O=C1CCc2cc(S(=O)(=O)N3CCN(c4cccc(C(F)(F)F)c4)CC3)ccc2N1	none (no result: uPA generation)
O=C1/C(=C\c2ccc(O)c(O)c2)N=C2CCCCCN12	TDP1 cell CPT 23µM, TDP1 cell noCPT inconclusive
